PPARg SRC-1 ag: PPARgamma-driven SRC-1 recruitment agonism. 200,000 tested, 0.41% active. PPARgamma-SRC-1 coactivator recruitment biochemical assay. P37231. activation, % at 8 µM; in the data active = activation above about 19%;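 also: 0% = DMSO and 100% = reference agonist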
Target sequence (P37231 whole entry, looked up): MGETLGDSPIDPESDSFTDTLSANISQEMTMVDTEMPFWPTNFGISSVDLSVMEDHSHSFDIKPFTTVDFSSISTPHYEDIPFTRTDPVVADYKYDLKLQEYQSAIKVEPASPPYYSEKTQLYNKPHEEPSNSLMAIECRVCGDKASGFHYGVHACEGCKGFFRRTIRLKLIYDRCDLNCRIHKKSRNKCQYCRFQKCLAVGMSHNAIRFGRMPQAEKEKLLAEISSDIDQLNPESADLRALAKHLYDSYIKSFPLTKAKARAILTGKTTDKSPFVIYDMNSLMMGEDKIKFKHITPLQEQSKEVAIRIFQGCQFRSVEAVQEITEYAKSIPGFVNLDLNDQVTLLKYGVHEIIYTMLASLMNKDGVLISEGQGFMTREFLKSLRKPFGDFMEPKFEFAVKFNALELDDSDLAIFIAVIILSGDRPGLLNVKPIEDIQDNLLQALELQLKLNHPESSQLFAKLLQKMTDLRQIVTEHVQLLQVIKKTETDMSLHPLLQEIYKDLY
SRC1 TRFRET art: flags TR-FRET format artefacts in PPARgamma SRC-1 recruitment agonist screen | 99,000 tested, 0.34% active | TR-FRET detection artefact counter-screen, emission ratio; stronger effect = higher value | TR-FRET ratio at 8 µM; in the data active = TR-FRET ratio above about 2300
PPARg SRC-2 ag: PPARgamma-driven SRC-2 recruitment agonism | P37231 | PPARgamma LBD-SRC-2 recruitment, biochemical | activation, % at 8 µM | 200,000 tested, 0.34% active;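 also: 0% = vehicle and 100% = reference agonist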
SRC3 TRFRET art: counter-screen for PPARgamma SRC-3 recruitment agonists: TR-FRET artefact; PPARgamma/SRC-3 format; stronger effect = higher value; 99,000 tested, 0.39% active; TR-FRET ratio at 8 µM; in the data active = TR-FRET ratio above about 2000
PPARg SRC3 recr: agonists of human PPARgamma SRC-3 coactivator recruitment; P37231; biochemical PPARgamma/SRC-3 coactivator recruitment assay; activation, % at 8 µM; 200,000 tested, 0.26% active; AID 731; in the data active = activation above about 23%;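 also: 0% = DMSO and 100% = reference agonist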
TR-FRET SRC-2 ct: flags TR-FRET format artefacts in PPARgamma SRC-2 recruitment agonist screen | 200,000 tested, 0.4% active | TR-FRET artefact counter-screen; stronger effect = higher value | TR-FRET ratio at 8 µM | AID 1049; in the data active = TR-FRET ratio above about 2000
PPARg SRC2 ag: human PPARgamma SRC-2 recruitment agonism, confirmation. shares compounds with PPARg SRC3 recr. biochemical SRC-2 recruitment by PPARgamma. activation, % at 8 µM. 790 tested, 52% active;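 also: 0% = vehicle alone and 100% = reference agonist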
PPARg SRC1 conf: confirmation of agonists of SRC-1 recruitment by human PPARgamma; shares compounds with PPARg SRC3 recr; PPARgamma–SRC-1 coactivator recruitment biochemical assay; activation, % at 8 µM; 790 tested, 43% active; in the data active = activation above about 20%;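 also: 0% = vehicle wells and 100% = reference agonist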
PPARg SRC3 conf: confirmation of agonists of SRC-3 recruitment by human PPARgamma. shares compounds with PPARg SRC3 recr. biochemical PPARgamma-SRC-3 coactivator recruitment, agonist mode. activation, % at 8 µM. 790 tested, 29% active; in the data active = activation above about 24%;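 also: 0% = vehicle wells and 100% = reference agonist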
Active calls of the source: *; · = no result shown. This is a sample that favours compounds with a hit; in the whole collection about 0.9% have one here. Rule as the data show it, unless noted: active = activation above about 22%; inactive = the rest.

SMILES	PPARg SRC-1 ag	SRC1 TRFRET art	PPARg SRC-2 ag	SRC3 TRFRET art	PPARg SRC3 recr	TR-FRET SRC-2 ct	PPARg SRC2 ag	PPARg SRC1 conf	PPARg SRC3 conf
CN(C)c1ccc(/C=C/c2ccncc2)cc1	-4	·	3	·	10	1455	·	·	·
CC[n+]1ccccc1/C=C/c1ccc(N(C)C)cc1	-3	2025	6	1475	5	1570	·	·	·
COC(=O)c1cc(Cl)c(NC(=O)c2cc3ccccc3o2)cc1OC	97*	·	50*	·	105*	3198*	59*	53*	40*
CCc1cc2c(=O)n(-c3ccccc3)c(=S)[nH]c2s1	27*	·	37*	·	41*	2026*	31*	25*	24
Cc1ccc(C2C(C#N)=C(N)SC(N)=C2C#N)cc1	9	·	4	·	10	1666	·	·	·
CCn1c(=O)cc(SCC(=O)N2CCCCC2)c2ccccc21	44*	·	48*	·	52*	2691*	37*	23*	26*
Cc1ccc(/C=C2/Sc3ccccc3N(CC(=O)NCCCOC(C)C)C2=O)cc1	-1	1765	4	1424	2	1627	·	·	·
Cc1ccc(NC(=O)CCn2c(=S)oc3ccccc32)cc1	22*	2071	12	1728	7	1795	3	-1	1
Cc1nnc(N2C(=O)C(O)=C(C(=O)c3ccco3)C2c2ccc(C(C)C)cc2)s1 (configuration not stated)	27*	2626*	33*	2243*	10	2173*	19	12	11
Cc1nnc(N2C(=O)C(O)=C(C(=O)c3ccco3)C2c2ccc(F)cc2)s1 (configuration not stated)	28*	·	38*	·	49*	2061*	41*	32*	28*
COc1ccc2c(C)cc(=S)[nH]c2c1	32*	2499*	22*	2185*	15	1987*	6	6	4
CCOC(=O)CON1C(=O)c2ccccc2C1=O	4	·	4	·	-5	1623	·	·	·
O=CN1CCN(C(C(=O)NC2CCCCC2)c2cc3c(cc2[N+](=O)[O-])OCO3)CC1 (configuration not stated)	0	1820	-1	1367	0	1502	·	·	·
